Data on 39 molecules can be found in PubChem BioAssay (NCI).

Several values for one entry are separate records, joined by “and”; a condition that tells them apart may be missing. Identical values can stand only once. This is part of a sample that, as a whole, favours compounds with a hit. Of some 83,000 tested, about 20% had one in any assay.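 Compound tested at a single concentration for 48 hours in 96-well plates; a percent growth value below 10 was scored as active.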 A number with no mark means an inactive call. Activity calls are given as the source filed them.

One experiment has as its system MDA-MB-468 breast. The experiment is described as follows: NCI-60 one-dose screen, 48 h (100 = growth as untreated, 0 = no growth, -100 = all killed). Particulars: 1 µM. On the procedure: Growth inhibition of the MDA-MB-468 human Breast tumor cell line is measured as a screen for anti-cancer activity. Cells are grown in 96 well plates and exposed to the test compound for 48 hours. Compounds are tested at a single concentration, which is 10^-5 M for most compounds. The reported endpoint is percent growth (GI% or GIPRCNT), where numbers from 0 - 100% represent growth inhibition, and numbers from -100% - 0 represent cell death. For example, a value of 40 represents 60% growth inhibition. A value of 0 means no net growth occurred over the course of the experiment. A value of -40 indicates 40% of cells at the beginning of the experiment died by the end of the experiment. A value of -100 means all cells are dead at the end of the experiment.
NCI-60 Human Tumor Cell Lines Screen was performed using the standard one-dose NCI protocol, which is described in more detail at https://dtp.cancer.gov/discovery_development/nci-60/default.htm.
Compounds with GIPRCNT values below 10 were considered active. Activity score was based on GIPRCNT using the following formula: […]
Score is 0 for GIPRCNT values of 100 or above, 50 for GIPRCNT values of 0, and 100 for GIPRCNT values of -100.
For the molecule `CC/C(=C(/c1ccc(O)cc1)c1ccc(OCCN(C)C(=O)COCCOCCNC(=O)c2ccc3c(c2)CN([C@@H]2CCC(=O)NC2=O)C3=O)cc1)c1ccccc1`, the growth is 5.9% (active).

Staying with this experiment, now noted: 10 µM.
In the case of `CC/C(=C(/c1ccc(O)cc1)c1ccc(OCCN(C)C(=O)COCCOCCNC(=O)c2ccc3c(c2)CN([C@@H]2CCC(=O)NC2=O)C3=O)cc1)c1ccccc1`, the growth is -23.9% (active).

The experiment is the same for the next values; noted with them: 10 µM unless noted.
On to `CN(C)C(=O)c1cc(-c2ccc3ncnc(N4CCc5cc(F)c(Cl)cc54)c3c2)cnc1N`, for which the growth was -80.4% (active).
Still for that read-out and setting: the result for `C#CCCCNCCNc1ccnc2cc(Cl)ccc12` reads 50.4%.
In the case of `O=C(Nc1nc2ccc([N+](=O)[O-])cc2s1)Nc1ccc(Cl)cc1Cl`, the growth is 29.1%.
Still for that read-out and setting: the result for `CC1=C(C(=O)Nc2ccccc2)C(c2cccc(Cl)c2Cl)n2c(nc3ccccc32)N1` (stereo not given) reads -32.2% (active).
Take `O=C1C=CC(=CC=C2N(Cc3ccc4ccccc4c3)c3ccccc3N2Cc2ccc3ccccc3c2)C=C1`: the growth was -48.9% (active) and -28.9% (active).
On the same count and under the same terms, the result for `CC[C@]12C=CCN3CC[C@]4(C(=C(C(=O)OC)C1)Nc1cc(OC)c([C@@H]5[C@H]6O[C@H]6[C@@]6(CC)CC(C(=O)OC)=C7Nc8cc(O)ccc8[C@@]78CCN5[C@@H]68)cc14)[C@@H]32` reads -48.9% (active).
On the same count and under the same terms, the result for `O=C(Nc1ccc(S(=O)(=O)N2CCCCC2)cc1)C(Cl)Cl` reads 118%; that for `CC1=C(C(=O)OCc2ccccc2)C(c2cccc3ccccc23)n2c(nc3ccccc32)N1` (stereo not given), -42.5% (active); that for `COc1cc(CNC(=O)C[C@H](C)CCC=C(C)C)ccc1OCc1cn(-c2ccc(Br)cc2)nn1`, 46.7%.
The same measure, in the same setting: then `N#CC1=C(c2ccco2)Nc2c(c(-c3ccccc3)nn2-c2ccccc2)C12C(=O)Nc1ccc(Br)cc12` (stereo not given), with 66.6%.
Regarding `CN(C)c1nc(NCCNS(=O)(=O)c2ccc(C(=O)/C=C/c3ccc(Cl)cc3)cc2)nc(N2CCOCC2)n1`, the growth is -83.2% (active).
In the case of `CCOC(=O)c1ccc(NC(=S)NC(=O)c2ccc(NC(=O)C(C)C)cc2OC)cc1`, the growth is 3.97% (active).
Same read-out and setting: then `O=C1CCC(N2C(=O)c3cccc(NCCOCCOCCOCCC(=O)NCCCC(=O)NC(c4ccc5c(c4)OCO5)c4cc(Cl)c5cccnc5c4O)c3C2=O)C(=O)C1` (stereo not given), with -33.9% (active).
Same read-out and setting: the result for `O=C(CSc1nnc(-c2ccc(-c3nc4ccccc4[nH]3)cc2)o1)Nc1ccccc1` reads 92.9%.
Still for that read-out and setting: the result for `Cc1ccccc1Nc1nnc(-c2c[nH]c3ccccc23)o1` reads -35.5% (active); that for `O=C(Cn1c(-c2ccccc2)nc2ccccc21)N=Nc1c(O)[nH]c2ccc(Cl)cc12`, -18.9% (active).
As for `Cc1nc(Nc2ccccn2)sc1C1=NNC(c2ccccc2F)C1` (stereo not given), the growth was -13.7% (active).
The same measure, in the same setting: the result for `Cc1cccc(C)c1Nc1nnc(-c2c[nH]c3ccccc23)o1` reads 93.2%; that for `COc1ccc(NC(=O)CSc2nnc(-c3ccc(-c4nc5ccc(Cl)cc5[nH]4)cc3)o2)cc1`, 86.2%.
On to `O=C(Nc1ccc(-c2ccc3c(c2)NC(=O)/C3=C\c2ccc[nH]2)cc1)Nc1cccc(Cl)c1`, for which the growth was -55.5% (active).
On the same count and under the same terms, the result for `O=c1[nH]c2ccccc2cc1COc1ccc(Nc2nccc(-c3ccc(Cl)cc3)n2)cc1` reads 89.6%; that for `COc1cc(CNC(=O)C[C@H](C)CCC=C(C)C)ccc1OCc1cn(-c2ccccc2Cl)nn1`, 28.5%; that for `O=C(N/N=C/c1occc1Br)c1[nH]c2ccc(Br)cc2c1-c1ccccc1`, -75.1% (active).
The same measure, in the same setting: then `O=C(c1ccc(Cl)cc1)C1[C@H](c2ccccc2Cl)[C@@H](c2ccccc2)NC12C(=O)Nc1ccc(Br)cc12` (stereo not given in full), with -83.2% (active); and `CS(=O)(=O)Nc1cccc(-n2c(COc3ccc(OC(F)(F)F)cc3)nc3ccccc32)c1`, with 107% and 106%.
Still for that read-out and setting: the result for `O=C(NN1C(=O)/C(=C/C=C/c2ccc([N+](=O)[O-])o2)SC1=S)c1ccc(O)cc1` reads -77.3% (active).
In the case of `CCOc1ccccc1[C@H]1C(C(=O)c2ccc(Cl)cc2)C2(N[C@@H]1c1ccccc1)C(=O)Nc1ccc(Cl)cc12` (stereo not given in full), the growth is 4.39% (active).
Still for that read-out and setting: the result for `Cc1ccc(C(=O)Nc2cc(-n3cnc(F)c3)cc(C(F)(F)F)c2)cc1C#Cc1cnc2cccnn12` reads 81.7%.
Still for that read-out and setting: then `c1n[nH]cc1-c1nc2ccc3[nH]ncc3c2c2c1CC1(CC2)COC1`, with -24.5% (active); and `O=C(NN1C(=O)/C(=C/C=C/c2ccc([N+](=O)[O-])o2)SC1=S)c1ccncc1`, with -73.9% (active).
Still for that read-out and setting: the result for `CC1=C(C)C(=O)C(N2CCSCC2)=CC1=O` reads 60.4%; that for `Clc1ccc(Nc2nnc(-c3c[nH]c4ccccc34)o2)cc1`, -20.5% (active).
For the molecule `Cc1ccc2nc(SCc3ccccc3F)n(-c3ccccc3)c(=O)c2c1`, the growth was 89.3%.
Still for that read-out and setting: then `O=CNc1ccc(-n2cnc3cc(-c4ccc(O)cc4)ccc32)cc1`, with 86.1%; and `COc1c(B(O)O)cc(F)cc1-c1nc2ccc3[nH]ncc3c2c2c1COCC2`, with 41.9%.
With `C[C@@H]1CN(c2ccc3ncc(C#Cc4cncc(C(=O)Nc5ccc(CN6CCN(C)CC6)c(C(F)(F)F)c5)c4)n3n2)C[C@@H](C)O1`, the growth was -95.1% (active).
On the same count and under the same terms, the result for `COc1ccc(-c2nc3ccc(-c4nnc(SCc5ccccc5)o4)cc3[nH]2)cc1` reads -23.8% (active).
Still for that read-out and setting: then `C[C@H]1[C@@H](CC(=O)N[C@@H](Cc2coc3ccccc23)B(O)O)O[C@@H]2OC3(C)CC[C@H]4[C@H](C)CC[C@@H]1[C@@]24O3`, with -49.6% (active).
